High-throughput results from PubChem.
Shown are actives, neighbours in structure and some others; about 4.8% of the full set was active somewhere.
ssDAF12 agonist = S. stercoralis DAF-12 activation, primary screen | activation, % at 6.8 µM | 1% of 370,000 active | HEK293 ssDAF-12/GRIP1 lit1-tk-luc reporter, luminescence; % of 3 µM dafachronic acid response;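 active = activation above the mean over all tested compounds plus 3 SD, cut at about 0.9% in these data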;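 note: 0% = DMSO-only wells and 100% = 3 µM delta7-dafachronic acid wells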
hgDAF-12 ag = activates the H. glycines DAF-12 receptor ligand-binding domain. AID 687014. HEK293 GAL4-hgDAF12 UAS-luciferase reporter, agonist luminescence; normalized to butyrate control. 1.8% of 370,000 active. activation, % at 6.8 µM;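 active = activation above a cutoff set at the mean of all screened compounds plus 3 SD, cut at about 10% in these data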;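 note: 0% = DMSO wells and 100% = sodium butyrate wells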
DAX1 inh-1 = DAX1 (NR0B1) inhibition, primary screen; HEK293T StAR-luciferase reporter, SF-1/DAX-1 repression relief; AID 652010; 1.1% of 370,000 active; inhibition, % at 6.8 µM;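 active = inhibition above the mean over all tested compounds plus 3 SD, cut at about 3.6% in these data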;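 note: 0% = DAX-1 cells with DMSO and 100% = cells lacking DAX-1 with DMSO; higher inhibition means more luminescence from relief of DAX-1 repression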
DAX1 inh-2 = inhibits human nuclear receptor DAX1 | P51843 | HEK293 Gal4-DAX1 luciferase reporter, luminescence | inhibition, % at 6.75 µM | 0.99% of 340,000 active | AID 504766;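 active = inhibition above the mean over all tested compounds plus 3 SD, cut at about 4.2% in these data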;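 note: 0% = DAX1-transfected cells with DMSO and 100% = empty-vector control cells with DMSO; inhibition shows as a rise in luminescence from relieved DAX1 repression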
Target sequence (P51843 207-470 limits assumed): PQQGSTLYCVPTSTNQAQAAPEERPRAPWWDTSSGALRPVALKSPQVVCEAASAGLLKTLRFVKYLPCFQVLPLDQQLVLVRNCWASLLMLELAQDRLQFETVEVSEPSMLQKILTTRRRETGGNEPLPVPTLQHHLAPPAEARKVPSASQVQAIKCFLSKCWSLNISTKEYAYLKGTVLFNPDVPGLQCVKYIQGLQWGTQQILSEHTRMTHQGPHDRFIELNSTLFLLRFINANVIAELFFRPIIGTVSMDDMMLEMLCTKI
SMARCA2 act = activators of SMARCA2 function. MG213 cells, MMTV-luciferase reporter, dexamethasone, overnight. activation, % at 9.1 µM. 1% of 370,000 active. AID 652017; in the data active = activation above about 7.8%;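 note: 0% = vehicle wells and 100% = reference activator wells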
hcDAF12 agonist = activators of H. contortus DAF-12 nuclear receptor | HEK293 hcDAF-12 lit1-tk-luc reporter, luminescence; 0% DMSO, 100% Δ7-dafachronic acid | activation, % at 6.8 µM | 1.4% of 370,000 active;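 active = activation above the mean of all tested compounds plus 3 SD, cut at about 5.5% in these data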;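 note: 100% = response to 3 µM Δ7-dafachronic acid high control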
An asterisk follows results filed as active; · = no result shown.

SMILES	ssDAF12 agonist	hgDAF-12 ag	DAX1 inh-1	DAX1 inh-2	SMARCA2 act	hcDAF12 agonist
CCn1c2ccccc2c2cc(C=NNC(=O)CSc3nc4ccccc4c(=O)n3-c3ccccc3)ccc21	-1	1	-2	·	-1	-1
O=C(Nc1cc(Br)ccc1O)c1cc(-c2ccc3c(c2)OCO3)on1	0	5	0	5.7*	4	5
c1ccc(C[n+]2csc3ccccc32)cc1	1.1*	3	1	1	1	2
CC1CCN(C(=O)CCCOc2ccc(Cl)cc2)CC1	1.3*	3	0	1	0	-1
COc1ccc(NC(=O)NC(C)C2CC3CCC2C3)cc1 (stereo unspecified)	17*	-4	0	2	0	1
COc1cccc(-c2nnc3n2N=C(c2ccc(Cl)cc2)CS3)c1	-1	-2	0	·	-2	-2
COc1ccc(CCNC(=O)c2ccccc2)cc1	-1	2	0	0	0	-1
CC(=O)Nc1sc(N/N=C\c2ccc(O)cc2)nc1-c1cccs1	1	7	1	1	5	2
O=C(CSc1cn(CC(=O)N2CCOCC2)c2ccccc12)N1CCOCC1	0	1	0	1	-1	2
Cc1ccccc1/C=N/NC(=O)Cn1nnc(N)n1	-2	0	0	0	-3	0
COc1ccc(N=Nc2nc3cc(Br)c(Br)cc3n2C)c(OC)c1	1.6*	0	0	-1	-1	1
CC(C)(C)c1ccc(-c2nnc(SCc3ccccc3)n2Cc2ccco2)cc1	-2	-4	-2	·	-7	-1
CCN(CC)c1ccc(C(=O)O)cc1	0	1	1	-1	-1	0
CC(=O)c1ccc(-c2nc3ccccc3n2C)o1	0	11*	1	0	2	5
Cc1ccc(S(=O)(=O)c2nc(S(C)(=O)=O)sc2N2CCC(C)CC2)cc1	-1	-2	0	0	7.8*	-2
CCOC(=O)c1c(/N=C/c2ccc(OC)cc2O)sc2c1CCN(C)C2	-2	-2	-1	0	-5	-2
O=C(c1cccs1)c1coc2ccc(O)cc12	-1	12*	1	4	7	2
Cc1cc(NC(=O)CSCC(=O)Nc2cc(C(F)(F)F)ccc2N2CCCCC2)no1	0	5	2	0	-5	6.0*
Clc1ccc(CSc2nnc(-c3ccccn3)n2Cc2cccs2)cc1Cl	0	1	4.2*	·	6	1
CCc1cc(=O)oc2cc(OC(C)C(=O)NCC3CCC(C(=O)O)CC3)c(Cl)cc12 (stereo unspecified)	-1	2	2	5.9*	-2	1
COc1cc(/C=C(\C#N)C(=O)Nc2cccc(C(=O)O)c2)ccc1OCc1ccc(C)cc1	0	9	1	1	-2	6.5*
CCn1cc(C(=O)N2CCN(c3ccccc3OC)CC2)c2cc(OC)c(OC)cc2c1=O	-2	0	-1	4.4*	0	-1
CCc1ccc(C(=O)/C=C/c2cnn(C)c2C)s1	-1	12*	3	5.2*	1	2
CC(C)[C@H](NC(=O)N1c2ccccc2NC(=O)[C@@H]1C(C)C)C(=O)N[C@@H](C(=O)O)c1ccccc1	-2	4	0	4.5*	-2	0
Cc1ccc(C(=O)Nc2cccc(-c3ccc(N4CCOCC4)nn3)c2)cc1C	0	6	2	-2	-1	1
SMILES	ssDAF12 agonist	hgDAF-12 ag	DAX1 inh-1	DAX1 inh-2	SMARCA2 act	hcDAF12 agonist
O=C(Nc1cccc(-c2nnc(-c3ccccc3)o2)c1)C1CC1	-2	4	0	-1	1	-3
O=C(O)c1ccc(N/N=C/c2ccc(-c3cc(Cl)ccc3Cl)o2)cc1	-1	2	2	-2	0	0
N#C/C(=C\c1ccccc1O)C(=O)Nc1ccccn1	1	4	0	1	6	5.8*
Cc1cc(C)cc(C(=O)N2CC(=O)Nc3ccccc32)c1	-1	-3	3	1	-2	0
O=C(NCc1ccccc1Cl)C1CCCN(c2nc3ccccc3o2)C1 (stereo unspecified)	-2	3	0	·	-6	-2
COc1ccc(/C(C)=N/NC(=O)Cn2nc([N+](=O)[O-])cc2C)cc1	-2	5	0	4.5*	-2	0
COc1ccc(Cn2nnnc2CN2CCC(O)(c3ccc(F)cc3)CC2)cc1	-2	1	0	0	6	-1
COc1ccccc1N1CCN(c2ncnc3nc[nH]c23)CC1	-1	-1	-1	0	7.9*	-3
CN(C)/C=N/c1ncnc2c1cnn2-c1ccc(C(F)(F)F)cn1	0	11*	1	1	2	4
CCOc1ccccc1C(=O)Nc1ccc(S(=O)(=O)Nc2nccc(C)n2)cc1	0	-2	0	0	2	6.2*
CCOCCCNC(=O)Cn1cc2c(n1)CCCC2	-1	-3	1	5.4*	-1	0
COc1ccc(-c2nnc(N(C)C(=O)C3CCCO3)s2)cc1 (stereo unspecified)	0	13*	1	1	-1	3
CCCCCCC12C(=Cc3cc4c(cc31)OCCO4)c1cc(OC)c(OC)cc1C(CC(=O)NCc1ccccc1)N2C(=O)OC (stereo unspecified)	-1	1	-1	·	-3	-1
COC(=O)c1cnn(-c2nc3c(C)cccc3s2)c1C	0	2	0	1	-1	5.9*
O=C(Nc1ccc(Cl)cc1)N1CCN(Cc2nc3ccccc3c(=O)[nH]2)CC1	-1	0	1	·	-4	-2
CC(C)NC(=O)c1ccc(NC(=O)CC2SC(N3CCCCC3)=NC2=O)cc1 (stereo unspecified)	1.7*	-4	-1	1	1	2
CC(C)C[C@H](NC1(C(=O)NC2CCCCC2)CCCCC1)C(=O)NCCc1c[nH]c2ccccc12	-1	-5	·	·	·	3
